Inconclusive results are not listed. Calls of active or inactive are those of the source. Calls follow the shape of the dose curve; as a rule, active = well fitted inhibition curve with a large enough effect; inconclusive = small, poorly fitted or top-dose-only effect; inactive = flat fitted curve, though single readings scatter.
Columns and labels:
Test in all cases: Cytotoxic Profiling of Annotated Libraries Using Quantitative High-Throughput Screening (AID 1296008); also: nearly all actives have a fitted effect of over 60% in size
Settings in all cases: Five cell lines viability, CellTiter-Glo ATP luminescence, 48-72 h; max response: hits give low values
HaCat = tested on: HaCat
Outline: (§1)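 Cytotoxicity was measured as CellTiter-Glo ATP luminescence, read after 10 min at room temperature. Compound treatment of the cells lasted 48 or 72 hr at 37 degrees Celsius in a qHTS format.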

KB-3-1 = tested on: KB-3-1
Outline: as §1

NIH3T3 = tested on: NIH3T3
Outline: as §1

Measured: max response
% is scaled to controls: 0 for no effect and ±100 for the full control effect.

Cc1ccc(-c2ccc3c(ccc4sc5c(c43)NC[C@@H](C)NC5=O)n2)cn1
inactive: HaCat -8.25% | KB-3-1 | NIH3T3 -0.392%

Cc1cccc(S(=O)(=O)N2CCC[C@@H]2CCN2CCC(C)CC2)c1
inactive: HaCat -28.1% | KB-3-1 -9.32% | NIH3T3 -11.7%

CC1(O)CCCC2(C)C1CCC13CC(CO)C(CCC12)C3 (centres undefined)
inactive: HaCat 2.13% | KB-3-1 | NIH3T3 -0.27%
